Experimental data taken from PubChem BioAssay (NCI).
This is part of a sample that, as a whole, favours compounds with a hit. Of some 83,000 tested, about 20% had one in any assay.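 Cells were grown in 96-well plates and exposed to the test compound at a single concentration for 48 hours; results are reported as percent growth, with values below 10 considered active.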 Active and inactive are the calls of the source.

How the values were obtained:
Test in all cases: NCI-60 one-dose screen, 48 h (100 = growth as untreated, 0 = no growth, -100 = all killed)
Settings in all cases: 10 µM unless noted
T-47D breast = tested on: T-47D breast
BT-549 breast = tested on: BT-549 breast
MDA-MB-435 melanoma = tested on: MDA-MB-435 melanoma
SW-620 colon = tested on: SW-620 colon
MCF7 breast = tested on: MCF7 breast
HCT-116 colon = tested on: HCT-116 colon
HCC-2998 colon = tested on: HCC-2998 colon
KM12 colon = tested on: KM12 colon

Measured: growth

CC(C)(C)c1cc(Cl)c(O)c(CNCCO)c1
inactive: T-47D breast 98.7% | BT-549 breast 109% | MDA-MB-435 melanoma 101% | SW-620 colon 86.4% | MCF7 breast 96.3% | HCT-116 colon 99.1% | HCC-2998 colon 104% | KM12 colon 111%

CCOC(=O)C#Cc1c(C(=O)OCC)nnn1Cc1ccc(C(F)(F)F)cc1
active: SW-620 colon -23.9% | MCF7 breast 1.53%
inactive: T-47D breast 31.8% | BT-549 breast 63.1% | MDA-MB-435 melanoma 63.8% | HCT-116 colon 31.1% | HCC-2998 colon 102% | KM12 colon 89.4%

COc1cc(/C=C/C(=O)/C=C(O)/C=C/c2ccc(OC(=O)C34CC5CC(CC(C5)C3)C4)c(OC)c2)ccc1OC(=O)C12CC3CC(CC(C3)C1)C2
inactive: T-47D breast 97.9% | BT-549 breast 104% | MDA-MB-435 melanoma 106% | SW-620 colon 98.4% | MCF7 breast 98.5% | HCT-116 colon 89.9% | HCC-2998 colon 106% | KM12 colon 113%

Cc1c(Cl)cccc1C(=O)Nc1nc2c(s1)CN(C(=O)c1ccc(C(F)(F)F)cc1)CC2
active: MDA-MB-435 melanoma -12.4% | HCT-116 colon 8.9%
inactive: T-47D breast 60.9% | BT-549 breast 24.8% | SW-620 colon 18.6% | MCF7 breast 17.3% | HCC-2998 colon 28.4% | KM12 colon 18.9%

COC(=O)c1cc(Br)ccc1O
inactive: T-47D breast 119% | BT-549 breast 103% | MDA-MB-435 melanoma 116% | SW-620 colon 114% | MCF7 breast 99.2% | HCT-116 colon 108% | HCC-2998 colon 110% | KM12 colon 126%

CN(CCCNC(=O)Cc1ccc2ccc3cccc4ccc1c2c34)CCCNc1cc(-c2ccc3ccccc3c2)nc2ccccc12
active: T-47D breast -67% | BT-549 breast -4.41% | MDA-MB-435 melanoma -63.4% | SW-620 colon -69.4% | MCF7 breast -86.2% | HCT-116 colon -85.4% | HCC-2998 colon -89.1% | KM12 colon -80%

O=C(Cc1ccc(/C=C/C(=O)c2ncc[nH]2)cc1)Nc1cc(C(F)(F)F)cc(C(F)(F)F)c1
active: MCF7 breast 7.59% | HCT-116 colon 5.37%
inactive: T-47D breast 80.5% | BT-549 breast 99.7% | MDA-MB-435 melanoma 60.1% | SW-620 colon 53.5% | HCC-2998 colon 63% | KM12 colon 38.5%

COc1ccc2c(c1)c(-c1nc(-c3c[nH]c4ncccc34)cs1)cn2CCO
inactive: T-47D breast 23.4% | BT-549 breast 41.7% | MDA-MB-435 melanoma 66.5% | SW-620 colon 63.1% | MCF7 breast 20.1% | HCT-116 colon 50.9% | HCC-2998 colon 58.9% | KM12 colon 20.7%

O=C1C(Nc2ccccn2)=C(I)C(=O)c2ncccc21
active: T-47D breast -42.5% | BT-549 breast -68.5% | MDA-MB-435 melanoma -82.2% | SW-620 colon -64.6% | MCF7 breast -58.7% | HCT-116 colon -62.2% | KM12 colon -26.1%
inactive: HCC-2998 colon 53.1%

CN1CCN(Cc2ccc(NC(=O)c3cncc(C#Cc4cnc(N)c5ncccc45)c3)cc2C(F)(F)F)CC1
inactive: T-47D breast 35.9% | BT-549 breast 34.1% | HCC-2998 colon 16.3%
active: MDA-MB-435 melanoma -64.7% | SW-620 colon -16.9% | MCF7 breast -74.2% | HCT-116 colon -63.8% | KM12 colon 5.04%

Nc1c(C(=O)Nc2cccc(Cl)c2)sc2nc3c(cc12)CCCC3
inactive: T-47D breast 80.8% | BT-549 breast 93.1% | MDA-MB-435 melanoma 34.4% | SW-620 colon 92.3% | MCF7 breast 71.6% | HCT-116 colon 91.6% | HCC-2998 colon 91.4% | KM12 colon 77.6%

CC(=O)ON1CCCC(P(=O)(OCCSC(=O)C(C)(C)C)OCCSC(=O)C(C)(C)C)C1=O (stereo not given)
active: KM12 colon 5.16%
inactive: T-47D breast 14.8% | BT-549 breast 30.9% | MDA-MB-435 melanoma 48.5% | SW-620 colon 30.9% | MCF7 breast 13.9% | HCT-116 colon 10.5% | HCC-2998 colon 11%

C=C1C(=O)O[C@H]2[C@H]1CC/C(COC(=O)/C=C\C(=O)NCc1ccc(Cn3c(=O)sn(CCCl)c3=O)cc1)=C\CC[C@@]1(C)O[C@@H]21
inactive: T-47D breast 84.7% | BT-549 breast 85.5% | MDA-MB-435 melanoma 65.8% | SW-620 colon 31.2% | MCF7 breast 61.8% | HCT-116 colon 68.7% | HCC-2998 colon 117% | KM12 colon 97.1%

CC(C)(C)n1cc(-c2ccnc(NCCCNS(=O)(=O)c3ccc(C(F)(F)F)cc3)c2)c(-c2cccc(F)c2)n1
inactive: T-47D breast 64.5% | BT-549 breast 84% | MDA-MB-435 melanoma 93.7% | SW-620 colon 90% | MCF7 breast 66.2% | HCT-116 colon 54.4% | HCC-2998 colon 106% | KM12 colon 65.7%

COc1cccc(/C=C/C(=O)c2cc3c(N)c(C(=O)Nc4cccc5ccccc45)sc3nc2C)c1
active: MDA-MB-435 melanoma -50.7% | SW-620 colon -1.14% | HCC-2998 colon -23.8%
inactive: T-47D breast 32.3% | BT-549 breast 19.3% | MCF7 breast 13.4% | HCT-116 colon 12.2% | KM12 colon 11%

N#Cc1cncc(-c2ccc3ncnc(Nc4cccc(Cl)c4)c3c2)c1
inactive: T-47D breast 56.4% | BT-549 breast 69.7% | MDA-MB-435 melanoma 93.4% | SW-620 colon 97.6% | MCF7 breast 75.9% | HCT-116 colon 36.6% | HCC-2998 colon 88.4% | KM12 colon 90.2%

O=C1c2ccccc2C(=O)C1c1ccc(Br)cc1
inactive: T-47D breast 108% | BT-549 breast 101% | MDA-MB-435 melanoma 97.9% | SW-620 colon 99.9% | MCF7 breast 87.7% | HCT-116 colon 92.4% | HCC-2998 colon 98% | KM12 colon 107%

Cc1nnc(-c2ccc3c(c2)nc(/C=C/c2ccccc2)n3C2CCCCC2)o1
inactive: T-47D breast 52% | BT-549 breast 81% | MDA-MB-435 melanoma 83.8% | SW-620 colon 111% | MCF7 breast 77.1% | HCT-116 colon 64.5% | HCC-2998 colon 87.7% | KM12 colon 85.1%

COc1ccc(C2=CN3CC=CC3CC2=O)cc1 (stereo not given)
inactive: T-47D breast 75.3% | BT-549 breast 105% | MDA-MB-435 melanoma 96.9% | SW-620 colon 105% | MCF7 breast 93.4% | HCT-116 colon 90.3% | HCC-2998 colon 91% | KM12 colon 101%

Fc1cc(Nc2ccc3c(OCCCN4CCOCC4)cccc3n2)ccc1Cl
active: SW-620 colon -32.2% | HCT-116 colon 3.61% | HCC-2998 colon -58.2% | KM12 colon -21.8%
inactive: T-47D breast 48.2% | BT-549 breast 57.9% | MDA-MB-435 melanoma 32% | MCF7 breast 14.2%

O=C(CCCCCCN1CC(=O)N2[C@H](c3ccc(Br)cc3)c3[nH]c4ccccc4c3C[C@@H]2C1=O)NO
inactive: BT-549 breast 55.1% | MDA-MB-435 melanoma 26.2% | SW-620 colon 20.4% | MCF7 breast 28.4% | HCT-116 colon 14.8% | HCC-2998 colon 67.5% | KM12 colon 60.9%
active: T-47D breast 9.61%

CN(CCCNC(=O)CCOCCOCCOCCNC(=O)Cc1ccc2ccc3cccc4ccc1c2c34)CCCNc1cc(-c2ccc3ccccc3c2)nc2ccccc12
active: T-47D breast -80.9% | BT-549 breast -83.6% | MDA-MB-435 melanoma -79.6% | SW-620 colon -79.6% | MCF7 breast -82.3% | HCT-116 colon -98.2% | HCC-2998 colon -87.4% | KM12 colon -86.6%

Oc1c(CN2CCCC2)cc(CSCc2ccccc2)c2cccnc12
inactive: BT-549 breast 28.5% | MDA-MB-435 melanoma 21.2% | SW-620 colon 13.6% | HCC-2998 colon 34.8% | KM12 colon 20.1%
active: T-47D breast -3.02% | MCF7 breast 8.46% | HCT-116 colon 7.5%

CNC(=O)c1cc(Oc2ccc3c(c2)sc2nc(-c4ccc(OC)cc4)cn23)ccn1
inactive: T-47D breast 46.4% | BT-549 breast 52.4% | SW-620 colon 77.7% | MCF7 breast 12.9% | HCT-116 colon 16% | HCC-2998 colon 17.4% | KM12 colon 58.9%
active: MDA-MB-435 melanoma 5.17%

Cc1ccc(C(=O)c2ccc(CC(=O)N=Nc3c(O)[nH]c4ccc(Br)cc34)n2C)cc1
inactive: T-47D breast 74.5% | BT-549 breast 100% | MDA-MB-435 melanoma 98.7% | SW-620 colon 91.2% | MCF7 breast 86.9% | HCT-116 colon 86% | HCC-2998 colon 124% | KM12 colon 97.9%

Cc1c(CN)cc(-c2ccc(Cl)cc2)n1-c1ccccc1
inactive: T-47D breast 52.5% | BT-549 breast 74.9% | MDA-MB-435 melanoma 97.1% | SW-620 colon 89.4% | MCF7 breast 75.1% | HCT-116 colon 67.3% | HCC-2998 colon 107% | KM12 colon 99.9%

O=C1/C(=C/c2ccccn2)NC(=S)N1c1ccccc1Cl
inactive: T-47D breast 44.1% | BT-549 breast 83.8% | MDA-MB-435 melanoma 67.4% | SW-620 colon 37.9% | MCF7 breast 32.9% | HCT-116 colon 12.2% | HCC-2998 colon 85.9% | KM12 colon 67.4%

CCN1C(=O)N(CC)C2C1N=C(SCc1ccc(Cl)cc1)N2/N=C/C=C/c1ccccc1OC (stereo not given)
active: MDA-MB-435 melanoma -16.9%
inactive: T-47D breast 41.6% | BT-549 breast 106% | SW-620 colon 74.8% | MCF7 breast 13.5% | HCT-116 colon 37% | HCC-2998 colon 85.9% | KM12 colon 64.6%

COC(=O)c1nc(-c2ccccc2)oc1S(=O)(=O)NCC(c1ccc(Cl)cc1)N1CCOCC1 (stereo not given)
inactive: T-47D breast 53.5% | BT-549 breast 56% | MDA-MB-435 melanoma 64.8% | SW-620 colon 18.7% | MCF7 breast 31.7% | HCT-116 colon 62.2% | HCC-2998 colon 121% | KM12 colon 89%

Cc1ccc(C2CC(c3nc(-c4ccc(Cl)cc4)oc3C)=NN2C(=O)c2ccncc2)cc1 (stereo not given)
inactive: T-47D breast 77.7% | BT-549 breast 96% | MDA-MB-435 melanoma 88.7% | SW-620 colon 93.4% | MCF7 breast 84.1% | HCT-116 colon 94.8% | HCC-2998 colon 97.6% | KM12 colon 88.3%
